In the supplement of paper PMC6555819:

Tests used:
Test in all cases: PBM binding z-score (relative to random genomic background probes); higher = stronger binding; sequences stand for … in GC…GCGATTGACAGCGTAGAATGAAGG
[1] = system: FXR:RXRa (NR concentration 270 nM, RXRa partner concentration 90 nM)
Summary of the method: (§1)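 Custom Agilent 4×180K protein-binding microarrays carried double-stranded probes, each with a 34-nt variable region. These regions held direct-repeat seeds, single-nucleotide variants, half-site ablations and random human genomic background sequences. Ligand-free nuclear receptor dimers were incubated on the arrays for 1 h, antibodies against each partner (one per run) detected binding, and scanned fluorescence was regression-normalized. Binding z-scores take the random background probes as reference.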

[2] = system: LXRa:RXRa (NR concentration 270 nM, RXRa partner concentration 90 nM)
Summary of the method: as §1

[3] = system: LXRa homodimer (NR concentration 270 nM)
Summary of the method: as §1

[4] = system: LXRb:RXRa (NR concentration 270 nM, RXRa partner concentration 90 nM)
Summary of the method: as §1

[5] = system: LXRb homodimer (NR concentration 270 nM)
Summary of the method: as §1

[6] = system: PPARa:RXRa (NR concentration 270 nM, RXRa partner concentration 90 nM)
Summary of the method: as §1

[7] = system: PPARg:RXRa (NR concentration 180 nM, RXRa partner concentration 90 nM)
Summary of the method: as §1

[8] = system: PPARg:RXRa 270nM:90nM, anti-RXR (NR concentration 270 nM, RXRa partner concentration 90 nM)
Summary of the method: as §1

[9] = system: PPARg:RXRa 30nM:10nM, anti-RXR (NR concentration 30 nM, RXRa partner concentration 10 nM)
Summary of the method: as §1

[10] = system: PPARg:RXRa 90nM:30nM, anti-RXR (NR concentration 90 nM, RXRa partner concentration 30 nM)
Summary of the method: as §1

Sequence | PBM binding z-score [1] | PBM binding z-score [2] | PBM binding z-score [3] | PBM binding z-score [4] | PBM binding z-score [5] | PBM binding z-score [6] | PBM binding z-score [7] | PBM binding z-score [8] | PBM binding z-score [9] | PBM binding z-score [10]
GATGCTAGGTCAACTGATGGTCAGCTAAAGCTCG | 3.82 | 3.15 | 0.377 | 2.11 | 0.0631 | 3.62 | 2.79 | 2.97 | 0.474 | 1.77
CTAACTAGGTCAAGAGGTCAAAGTCCGCTTCCCG | 6.96 | 6.46 | 6.71 | 5.78 | 2.03 | 6.55 | 10.3 | 8.4 | 7.88 | 8.64
CATACAGGGTCAGGTAGGCCAGAGTAGGGACGGC | 4 | 2.92 | -0.133 | 2.21 | 0.723 | 4.2 | 3.15 | 2.92 | 0.655 | 2.16
CCTAGCAGGCCAATCTGGGTCACTCACGGCTTGA | 0.571 | 1.17 | -0.195 | 0.493 | -0.78 | 2.81 | 1.85 | 1.92 | -0.256 | 1.18
TCGAGTAGGTTAGTCGGGGCATTCCGCCAACATA | 0.02 | 0.121 | -0.495 | 0.444 | -0.721 | 0.661 | -0.328 | 0.877 | 1.07 | 0.912
GCGACTCGGGCAAAGCAGGTTACCATAAGGTTGG | -0.00273 | -0.166 | -0.636 | -0.448 | -1.41 | 0.221 | 0.413 | -0.165 | -0.926 | -0.846
TCAGACAGGTTAAGGTAACTCAGGTACGCAGTCG | 1.49 | 2.63 | 0.305 | 1.79 | 0.039 | 1.93 | 0.858 | 2.5 | 4.03 | 3.21
ACTTGTTGGTCAGCTGAGGTCACACACAATTCGG | 3.37 | 3.31 | 2.13 | 3.51 | 0.632 | 3.79 | 1.8 | 2.46 | 0.673 | 1.95
TAGCCTAGGTCACGCGGGCCAGTATAGTGTCGGC | 5.13 | 3.81 | 0.104 | 2.03 | -0.215 | 4.31 | 4.11 | 4.02 | 0.903 | 3.02
ATCGAAAGGTCGAGGTGAGTATCGAGAAAGGGAA | 4.43 | 3.37 | -0.107 | 2.73 | 0.435 | 4.56 | 3.35 | 3.74 | 1.49 | 2.48
CCTTACGGGTCACGAGGGTATAGCACGACGAGCG | 6.44 | 4.54 | -0.0656 | 3.48 | -0.518 | 5.73 | 6.45 | 6.17 | 2.67 | 5.26
CATAGAGGGTCAGCTAGGCCAGAGTAGGGACGGC | 3.11 | 2.04 | -0.237 | 1.37 | 0.495 | 3.45 | 2.23 | 2.06 | 0.47 | 1.23
CGTCCAAGGTCAGCAGTTCAGTGAAAGCGACGTG | 5.17 | 3.5 | 0.594 | 2.73 | -0.167 | 4.42 | 2.78 | 3.37 | 0.482 | 1.82
CCGACTGGGGCAAGGTTACTATAACGCACAGCCA | 0.258 | 1.52 | -0.118 | 0.79 | -0.963 | 1.59 | 3.02 | 2.98 | 1.03 | 2.21
CCGACTGGGTCAAGGTTACCATAACGCACAGCCA | 3.19 | 2.1 | 0.079 | 2.21 | -0.717 | 4.15 | 6.25 | 5.71 | 3.15 | 5.32
TCATATAGGTAAAAGGTGAAACTCGGTGTGGTAA | 2.3 | 2.26 | 0.259 | 2.39 | 0.198 | 5.64 | 9.08 | 8.59 | 8.64 | 9.69
GGAACGACGGCAAAGTTGATAGCATCTGTCGACG | -0.522 | -0.556 | -0.557 | -0.755 | -0.926 | 0.00733 | 1.01 | 1.58 | 0.147 | 1.28
ACAGACAGGTGATGAAGGTAAGTCAGGCTATCAT | -0.11 | -0.19 | -0.349 | -0.143 | -0.155 | 0.0808 | 0.554 | -0.245 | -0.266 | -0.536
TGTCAAAGTTCAAAGGTAATGTAAGTATCCACAC | 7.19 | 6.2 | 4.51 | 4.31 | 1.91 | 5.66 | 8.55 | 7.39 | 5.63 | 7.6
ATCTCTAGGTAAGACGCAGTTCAGTGAAGAACGC | 0.238 | 0.0302 | 0.0448 | -0.176 | 0.151 | -0.0926 | 0.38 | 0.423 | 0.101 | 0.323
CGTCCAAGGCCAATGCTAGGTCAGTGAAAGCATT | 0.0419 | -0.0335 | 0.187 | -0.036 | -0.831 | 0.242 | -0.45 | -0.432 | -1.33 | -0.866
GTTAGTTGGTCAGTAAAAGGTCACACACCGGTCG | 3.73 | 4.28 | 5.17 | 3.94 | 1.41 | 4.6 | 3.42 | 4.81 | 2.66 | 4.18
GCTATTAGTTTAAAGGGCAACCGAATGATTCTCG | 0.917 | 1.13 | 0.643 | 1.42 | 0.922 | 2.44 | 2.98 | 4.5 | 2.59 | 4.67
ACTATTAGTTGACTTAGGGCCACCGATACGACGC | 0.803 | 0.394 | 0.324 | 0.152 | 0.713 | 0.121 | 1.07 | 0.422 | 0.18 | 0.363
